Assay [1] is described as follows: RMG-1 ovarian cancer cell viability loss – cherry-pick, dose response (AID 687029).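 Further: cells exposed to compound for 96 hours.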
Assay [2] in a line: IOSE-T80 viability loss, PAX8-independent line – cell-based, cherry-pick, selectivity assay for PAX8 inhibitor project, dose response (AID 687032;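 active means fitted half-maximal concentration for viability loss no higher than twice the top valid dose, in every repeat run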;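 further: cells exposed to compound for 96 h before reading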).
A short description of assay [3]: small-molecule DNA binding by polarization – biochemical, fluorescence polarization, cherry-pick, counter-screen for EWS/Fli inhibitor project, dose response (AID 720586;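 active means fitted curve reaches a 35% signal fall AC35 below twice the sample's top valid tested dose, actives reach about 48 µM in these data; inactive means the rest, including activity in the rising direction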;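 further: lower polarization ratio signals compound binding to DNA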).
A short description of assay [4]: general cell-killing toxicity readout – plate reader, dry powder samples, cytotoxicity control for PAX8 inhibitor project, dose response (AID 743021; call rule not given here).
Assay [5] is described as follows: CMV-driven luciferase expression suppression in HEK293 – cell-based, luminescence, dry powder, counter-screen for Pax8 inhibitor project, dose response (AID 743020;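 active means signal-lowering compounds whose fitted half-maximal concentration is at or below twice the top tested dose in every run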;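 further: HEK293 cells stably expressing the CMV luciferase reporter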).

For some assays here: Potency and affinity values are given separately. Records with an inconclusive call do not appear. Values without a mark were called inactive. This is one part of the list. Entries that show only a call come without a potency. The source made the active and inactive calls.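 How the source made its calls, unless noted: active means signal drop whose fitted half-maximal concentration is at most twice the top valid dose, in every test run; inconclusive means mixed calls across runs, poor fit, or flat 30 to 70% inhibition; inactive means wrong direction, flat within 30%, or potency beyond limit.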

For the compound `C=CCn1c(C)cc(C2=NNC(=NCC)SC2)c1C`, the outcome in assay [1] was inactive.
Still for that read-out and setting: the entry for `C[C@@H]1CN([C@@H](C)CO)C(=O)Cc2cc(NS(=O)(=O)c3ccccc3)ccc2O[C@H]1CN(C)Cc1ccc(Cl)c(Cl)c1` is “inactive”.
With `COC1=CC(=O)c2c(ccc3ncnc(N)c23)C1=O`, in assay [1], the outcome was inactive.
Consider `N#C[C@@H]1[C@H](c2ccc(C#CC3CCCC3)cc2)[C@H](CO)N1C(=O)Nc1ccc(F)cc1`, for which the outcome in assay [1] and in assay [2] was inactive.
Take `N#Cc1nccnc1S(=O)(=O)c1cccs1`: the call in assay [1] was inactive.
Consider `NC1=C(Br)C(=O)c2ncccc2C1=O`, for which the compound was classed as inactive in assay [1].
Same read-out and setting: the entry for `COc1ccc2nc(C)cc(N/N=C/c3cccc(OC)c3O)c2c1` is “inactive”; for `O=C(O)c1ccc(N/N=C/c2ccc3c(c2)OCO3)cc1` it is “inactive”.
Same read-out and setting: the entry for `OCC1OC(n2cnc3c(NCc4ccccc4O)ncnc32)C(O)C1O` (configuration not stated) is “inactive”; for `CCS(=O)(=O)c1ncc(Cl)c(C(=O)Nc2ccc(S(=O)(=O)N3CCC(C)CC3)cc2)n1` it is “inactive”; for `NC(N)=NN=C(c1ccc(F)cc1)c1ccc(C(F)(F)F)cc1` it is “inactive”.
On the same count and under the same terms, the entry for `Clc1ccc(Cn2ncc3c(N4CCN(c5ccccc5)CC4)ncnc32)cc1` is “inactive”.
For the compound `CC(OC(=O)c1ccc(S(C)(=O)=O)c([N+](=O)[O-])c1)C(=O)NC1C2CC3CC(C2)CC1C3` (configuration not stated), the outcome in assay [1] and in assay [2] was inactive.
As for `CC(C)(C)OC(=O)NCCCC[C@H](NC(=O)c1[nH]cnc1C(=O)Nc1ccc(CNC(=O)OC(C)(C)C)cc1)C(=O)OC(C)(C)C`, the compound was called inactive in assay [1].
As to `O=C(CCl)N=c1sccn1Cc1cccc2ccccc12`, in assay [1], the outcome was inactive.
Still for that read-out and setting: the value for `Cc1onc(C(=O)N2CCN(C(c3ccccc3)c3ccccc3)CC2)c1[N+](=O)[O-]` was “inactive”.
The same measure, in the same setting: the value for `CCN1CCN(Cc2ccc(NC(=O)c3ccc(C)c(NC(=O)c4c[nH]c5cc(C(F)(F)F)ccc5c4=O)c3)cc2C(F)(F)F)CC1` was “inactive”; that for `CCOc1ccccc1NC(=O)c1nc(S(=O)(=O)Cc2cccc(C)c2)ncc1Cl` was “inactive”.
Still for that read-out and setting: the entry for `COc1ccc(/C=c2/sc3n(c2=O)C(c2ccccc2OC)C2=C(N=3)c3ccccc3CC2)cc1O` (configuration not stated) is “inactive”.
As to `Cc1ccc(Cl)cc1NC1=C/C(=N\S(=O)(=O)c2cccs2)c2ccccc2C1=O`, the result in assay [1] was inactive.
`O=C1C(=O)c2cccnc2-c2ncccc21`: the compound was classed as inactive in assay [1].
Regarding `CCC1CCCCN1S(=O)(=O)c1ccc(NC(=O)c2nc(S(C)(=O)=O)ncc2Cl)cc1` (configuration not stated), the result in assay [1] was inactive.
The same measure, in the same setting: the entry for `Cc1nc(-c2ccc(NC(=O)c3ccco3)cc2)cs1` is “inactive”.
Take `Nc1nc(=S)c2ncn([C@@H]3O[C@H](CO)[C@@H](O)[C@H]3O)c2[nH]1`: the call in assay [1] was inactive.
The same measure, in the same setting: the entry for `O=C(CCl)N(c1ccccc1)C1CCCCC1` is “inactive”; for `Cc1cc(Br)c(OCc2ccc(C(=O)N/N=C/c3ccc[nH]3)cc2)c(Br)c1` it is “inactive”.
For `O=C(Nc1ccc([N+](=O)[O-])cc1)C(=O)Nc1cccc(C(=O)O)c1`, the compound was called inactive in assay [1].
Still for that read-out and setting: the entry for `CCCCCCN(C(=O)CCl)c1ccccc1` is “inactive”.
As for `C[C@H]1CN([C@@H](C)CO)C(=O)c2c(c3ccccc3n2C)-c2ccccc2CO[C@H]1CN(C)S(=O)(=O)c1ccc([N+](=O)[O-])cc1`, the outcome in assay [1] and in assay [2] was inactive.
For the compound `Cc1ccc(Cn2ccsc2=NC(=O)CCl)cc1`, the compound was classed as inactive in assay [1].
As to `CC1OC(CC(=O)O)CC2=C1C(=O)c1c(O)cccc1C2=O` (configuration not stated), the call in assay [1] and in assay [2] was inactive.
`OC(CNCC(c1ccc(Cl)cc1Cl)c1c[nH]c2ccccc12)c1ccccc1` (configuration not stated): the call in assay [1] and in assay [2] was inactive.
As for `O=c1cc(-c2ccc(O)cc2)oc2ccc3ccccc3c12`, the compound was classed as inactive in assay [1] and in assay [2].
On to `O=c1c(Br)c(Br)cnn1-c1ccccc1`, for which the compound was called inactive in assay [1] and in assay [2].
As to `Cc1nn(-c2ccccc2)c(Cl)c1CN(C(=O)CCl)c1ccc(Cl)cc1`, the call in assay [1] and in assay [2] was inactive.
On to `Cc1ccc(-n2nc(C)c(NC(=O)CCl)c2C)cc1C`, for which the compound was classed as inactive in assay [1] and in assay [2].
As for `C[C@H](CO)N1C[C@H](C)[C@@H](CN(C)S(=O)(=O)c2ccc(F)cc2)OCCCC[C@H](C)Oc2ccc(NS(=O)(=O)c3ccc(Cl)cc3)cc2C1=O`, the compound was called inactive in assay [1] and in assay [2].
For the compound `CC[C@@H](C)[C@H](CNC)NC[C@@H](Cc1cccc2ccccc12)NCCc1cccc(C(F)(F)F)c1`, the compound was called inactive in assay [1] and in assay [2].
Turning to `CCS(=O)(=O)c1ncc(Cl)c(C(=O)Nc2ccc(C)cc2)n1`, the result in assay [1] and in assay [2] was inactive.
As to `CCC[C@H](CN[C@@H](CNC)[C@H](C)CC)NCCc1cc(C(F)(F)F)cc(C(F)(F)F)c1`, the compound was classed as inactive in assay [1] and in assay [2].
For `COc1ccc(C2C(O)C(c3c[nH]c4ccccc34)=NN2C(=O)CCl)cc1` (configuration not stated), the compound was called inactive in assay [1] and in assay [2].
For the compound `COc1ccc(-c2sc3ccccc3c2-c2ccc(OCCN(C)C)cc2)cc1`, the outcome in assay [1] and in assay [2] was inactive.
Take `NC1=CC(=O)C(=O)c2cccnc21`: the compound was classed as inactive in assay [1], in assay [2] and in assay [4]. Further, the AC35 result in assay [3] is “inactive”.
As to `COc1ccc(C#Cc2ccc([C@H]3[C@@H](CO)N4CCCCN(C(=O)Nc5cccc(F)c5)C[C@H]34)cc2)cc1`, the outcome in assay [1] and in assay [2] was inactive.
`CC1CCN(c2ccc(-c3cccc(NC(=O)C(F)(F)F)c3)nn2)CC1`: the result in assay [1] and in assay [2] was inactive.
Regarding `OCC1OC(n2cnc3c(NCc4ccco4)ncnc32)C(O)C1O` (configuration not stated), the call in assay [1] and in assay [2] was inactive.
For the compound `COC(=O)C1=C(C)N(Cc2ccc(C(F)(F)F)cc2)C(=NCc2ccccc2)NC1c1cccc(Cl)c1` (configuration not stated), the compound was called inactive in assay [1] and in assay [2].
Consider `CC(=O)n1cc(N(C(=O)CCl)c2ccccc2)c2ccccc21`, for which the compound was classed as inactive in assay [1] and in assay [2].
As to `COc1ccc(NC(=O)c2cc([N+](=O)[O-])ccc2O)cc1`, the outcome in assay [1] and in assay [2] was inactive.
As for `COc1cc(/C=N/Nc2nc(Nc3ccc(C)cc3)nc(-n3nc(C)cc3C)n2)cc(OC)c1OC`, the outcome in assay [1] and in assay [2] was inactive.
For `COc1cc(OC)nc(-n2ncc(Br)c(Br)c2=O)n1`, the outcome in assay [1], in assay [2] and in assay [5] was inactive.
As to `Cc1cc(C)c2nc(C)cc(N/N=C/c3ccc(O)cc3)c2c1`, the outcome in assay [1] and in assay [2] was inactive.
Regarding `C=CCOc1ccccc1CN(C(=O)CCl)c1ccc2c(c1)OCO2`, the result in assay [1] and in assay [2] was inactive.
Turning to `O=C(C#Cc1ccccc1)c1ccco1`, the outcome in assay [1] and in assay [2] was inactive.
`Brc1ccc2nc(-c3ccc(CN4CCC(c5nc6ccccc6[nH]5)CC4)cc3)c(-c3ccccc3)nc2c1`: the compound was classed as inactive in assay [1] and in assay [2].
Turning to `O=c1c2ccccc2cnn1-c1nc2ccccc2[nH]1`, the compound was called inactive in assay [1] and in assay [2].
Take `CCN(CC)S(=O)(=O)c1cc([N+](=O)[O-])ccc1NNC(=O)Nc1ccc(Cl)c(Cl)c1`: the result in assay [1] and in assay [2] was inactive.
With `CN(C[C@H]1N[C@@H](CO)[C@@H]1c1ccc(-c2cccnc2)cc1)C(=O)c1ccccc1`, the call in assay [1] and in assay [2] was inactive.
On to `CN1CCN(CCCNC(=O)c2ccc(/C=C3\Oc4ccccc4N(Cc4ccc(Cl)cc4)C3=O)cc2)CC1`, for which the compound was classed as inactive in assay [1] and in assay [2].
On to `COc1ccccc1N(C(=O)CCl)c1cn(C(C)=O)c2ccccc12`, for which the compound was called inactive in assay [1] and in assay [2].
Take `COc1ccc(N(C(=O)CCl)C(C(=O)NCCc2ccccc2)c2cccs2)cc1Cl` (configuration not stated): the compound was called inactive in assay [1] and in assay [2].
`C#Cc1cc(N2CCN(C(=O)c3ccoc3)CC2)n2nc(-c3cccc(Cl)c3)cc2n1`: the compound was called inactive in assay [1] and in assay [2].
`O=C(Nc1ccc2nc3n(c(=O)c2c1)CCCCC3)c1cc([N+](=O)[O-])ccc1F`: the result in assay [1] and in assay [2] was inactive.
As for `CCS(=O)(=O)c1ncc(Cl)c(C(=O)Nc2ccc(S(=O)(=O)N(C)c3ccccc3)cc2)n1`, the result in assay [1] and in assay [2] was inactive.
As for `Cc1cc(=O)n2c3c(c4c(cc13)c(CN(C)C)cc(=O)n4C)OC2`, the call in assay [1] and in assay [2] was inactive.
For `COc1ccc(N(C(=O)CCl)C(C(=O)NC2CCCCC2)c2cccnc2)cc1` (configuration not stated), the outcome in assay [1] and in assay [2] was inactive.
Take `O=c1c(Cl)c(Cl)cnn1-c1ccccc1`: the compound was classed as inactive in assay [1] and in assay [2].
Turning to `COc1ccc(/C=N/Nc2cc(C)nc3ccc(Br)cc23)cc1`, the result in assay [1] and in assay [2] was inactive.
On to `COc1cccc(NC(=O)Nc2nc(-c3ccc(OC)c(OC)c3)cs2)c1`, for which the result in assay [1] and in assay [2] was inactive.
For the compound `N#C[C@H]1[C@H](c2ccc(C#CC3CCCC3)cc2)[C@@H](CO)N1C(=O)Nc1ccc(F)cc1`, the outcome in assay [1] and in assay [2] was inactive.
With `COc1ccc(S(=O)(=O)/N=C2\C=C(Nc3ccc(O)cc3)C(=O)c3ccccc32)cc1`, the result in assay [1], in assay [2] and in assay [5] was inactive.
In the case of `COc1cccc(N(C(=O)c2ccco2)c2nc(-c3sc(NC(=O)c4ccco4)nc3C)cs2)c1`, the compound was classed as inactive in assay [1], in assay [2] and in assay [5].
`C[C@H](CO)N1C[C@H](C)[C@@H](CN(C)C(=O)Nc2ccc3c(c2)OCO3)Oc2cc(C#Cc3ccncc3)ccc2S1(=O)=O`: the outcome in assay [1], in assay [2] and in assay [5] was inactive.
For the compound `COc1ccc(C(=O)NNC(=O)c2ccccn2)cc1`, the result in assay [1], in assay [2] and in assay [5] was inactive.
On to `CCC(OC(=O)c1ccc(S(C)(=O)=O)c([N+](=O)[O-])c1)C(=O)NC1C2CC3CC(C2)CC1C3` (configuration not stated), for which the call in assay [1], in assay [2] and in assay [5] was inactive.
For the compound `CCSc1ccc(-c2cc(NC=O)c3ncc(-c4cccc(C(=O)NCCN(C)C)c4)n3c2)cc1`, the compound was classed as inactive in assay [1], in assay [2] and in assay [5].
Consider `COc1ccc(/C=C/c2nc3ccccc3n2C)cc1`, for which the call in assay [1], in assay [2] and in assay [5] was inactive.

For the origin of these results see PubChem BioAssay.
